Rows were chosen to be rich in hits. Some 3.1% of all compounds tested hit in one or more screens of this group.
PLK1 PBD inh: inhibitors of human PLK1 polo-box domain binding | Potency, µM, inactives show max response, negative = inhibition, most hits filed as inhibitors | Plk1 PBD binding of FITC phosphopeptide, fluorescence polarization | 2.8% of 360,000 active; also: potency is read from the fitted curve at half-maximal effect; series mostly up to about 57 µM; nearly all actives have a fitted effect of over 65% in size
PI4K2A inh: inhibitors of human PI4K2A; AID 1346378; 0.13% of 420,000 active; purified PI4K2A, ADP-Glo luminescence, 1 h; active compounds read low; activity change, negative = inhibition, % at 76.9 µM; in the data active = activity change below about -50%; inconclusive = mostly about -30% to -49%;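 also: -100% = wells without enzyme as full effect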
Target sequence (Q9BTU6 whole entry, looked up): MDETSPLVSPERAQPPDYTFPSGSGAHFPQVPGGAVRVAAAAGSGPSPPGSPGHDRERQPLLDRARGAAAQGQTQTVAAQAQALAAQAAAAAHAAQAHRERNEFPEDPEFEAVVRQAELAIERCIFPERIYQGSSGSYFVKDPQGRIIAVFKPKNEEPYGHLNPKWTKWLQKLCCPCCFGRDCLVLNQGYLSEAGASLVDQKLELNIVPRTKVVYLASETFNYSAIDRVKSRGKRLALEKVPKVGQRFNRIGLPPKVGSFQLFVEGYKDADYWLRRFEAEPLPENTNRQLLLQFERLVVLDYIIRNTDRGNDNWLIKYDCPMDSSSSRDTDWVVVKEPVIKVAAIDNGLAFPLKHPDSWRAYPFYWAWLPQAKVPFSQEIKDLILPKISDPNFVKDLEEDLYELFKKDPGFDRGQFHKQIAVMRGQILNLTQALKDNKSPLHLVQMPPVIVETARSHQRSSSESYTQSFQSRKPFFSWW
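Compounds are screened against recombinant PI4K2A using PI as substrate and ATP, the latter dispensed at 300 microM. Reactions run one hour at ambient temperature before ADP-Glo detection; full inhibition defined by wells lacking enzyme.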
VDR inh: inhibitors of human vitamin D receptor; AID 504847; VDR-SRC2-3 peptide fluorescence polarization, 2 h; 0.93% of 400,000 active; Potency, µM, without a hit: max response, negative = inhibition, actives largely listed as inhibitors; P11473; also: potency is read from the fitted curve at half-maximal effect
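Fluorescence polarization assay measuring small-molecule disruption of VDR binding to the coregulator peptide SRC2-3. Compounds were pin-transferred (23 nl) into the reagent mix and incubated 2 h at room temperature before reading.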
GLS inh: blocks human kidney-isoform glutaminase activity. 0.21% of 410,000 active. Potency, µM (highest dose often 45.5 µM), for inactives: top-dose activity change, negative = inhibition, actives largely listed as inhibitors. O94925. AID 624170. GLS enzymatic activity, qHTS titration; also: potency is read from the fitted curve at half-maximal effect
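hKGA in 45 mM KH2PO4 (pH 8.2), 0.02% Tween-20 with compound, then 1mM L-Glutamine (stock as added) plus glutamate oxidase/HRP/Amplex red coupling mix. Fluorescence read initially and after 30 min at RT; signal change reflects glutamate formation.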
KAT2A inh: inhibitors of human GCN5L2 histone acetyltransferase. Q92830. GCN5L2 HAT assay, ThioGlo1 CoA-SH fluorescence. Potency, µM (titrated, usually from 58.9 µM), for inactives: top-dose activity change, negative = inhibition, most hits filed as inhibitors. 0.21% of 390,000 active. AID 504327; also: potency is read from the fitted curve at half-maximal effect
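qHTS, 1536-well. 20nM enzyme, pH 7.5 HEPES/EDTA/Tween-20 buffer; 15 min compound preinc., RT. Start: 75uM H3(1-25), 70uM AcCoA, 50uM ThioGlo1. Read Ex340/Em540 at t=0 (autofluorescence flag) and t=20 min.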
An asterisk follows results filed as active; i = inactive; u = inconclusive; x = no result shown. Unless noted, calls follow the shape of the dose curve; as a rule, active = well fitted curve in the direction sought with a large enough effect; inconclusive = small, poorly fitted or top-dose-only effect, or another doubt; inactive = no such curve, though single readings can be large; an effect the other way counts as inactive or inconclusive. Unless noted, % is scaled to controls: 0 for no effect and ±100 for the full control effect.

SMILES | PLK1 PBD inh | PI4K2A inh | VDR inh | GLS inh | KAT2A inh
CC(=O)Cc1nsc(Nc2ccc(C)cc2)n1 | 27µM* | 4 | u | -10% | -5%
CC(=O)/C=C1/C(=O)Nc2ccccc21 | 21µM* | -2 | 45µM* | u | -29%
N#Cc1c(NC(=O)c2cccnc2)sc2c1CCC2 | -20% | 6 | -3% | 51% | -6%
COc1c(C)c2c(c(O)c1C/C=C(\C)CCC(=O)OCCN1CCOCC1)C(=O)OC2 | x | -1 | x | x | x
COc1ccc2c3c([nH]c2c1)[C@]1(CCNC=O)Nc2ccccc2C1=NCC3 | x | -4 | x | x | x
COc1ccc(CNC(=O)C2(c3cccs3)CCOCC2)cc1 | x | 0 | 10% | 0% | 0%
O=[N+]([O-])c1cc(C(F)(F)F)ccc1Sc1ccc2ccccc2n1 | 30µM* | -2 | -26% | 2% | 4%
O=C(Cc1ccc([N+](=O)[O-])cc1)N1N=C2CCCCC2C1(O)C(F)(F)F (centres undefined) | -9% | 0 | 10% | 9% | u
Cc1ccccc1OCC(=O)NNC(=O)CSc1nc(N)cc(N)n1 | 21µM* | 1 | -5% | 14% | 2%
Brc1ccc(-c2csc(NNC3=NCCCCC3)n2)cc1 | u | 1 | u | -2% | u
CN1CCN(/C=N/c2c(C#N)cnn2-c2ccccc2)CC1 | 27µM* | 6 | 0% | -4% | -17%
O=C(CNS(=O)(=O)c1ccc(Br)s1)N1CCN(c2ccccn2)CC1 | x | 4 | x | x | x
O=c1oc2c(CN3CCN(CCO)CC3)c(O)ccc2cc1-c1ccccc1 | x | 5 | 0% | 7% | 32µM*
O=C1OCCC1Sc1nnc(-c2ccc(O)cc2)o1 (centres undefined) | 27µM* | -3 | 11% | -1% | -3%
Cc1ccc(S(=O)(=O)NCC(=O)N2CCC(C)CC2)cc1 | 30µM* | 2 | -25% | 9% | 0%
COC(=O)c1ccccc1-c1ccc(C(c2c(C)[nH][nH]c2=O)c2c(C)[nH][nH]c2=O)o1 | u | u | u | 13% | -2%
Cn1c(Cc2ccccc2)n[nH]c1=S | -2% | -1 | -12% | 2% | 1%
Cc1c(C)c2c(c(C)c1OC(=O)CCC(=O)OCCO)CC[C@](C)(CCC[C@H](C)CCC[C@H](C)CCCC(C)C)O2 | x | x | x | -2% | x
CC1=NN(c2cccc([N+](=O)[O-])c2)C(=O)C1 | -1% | -50* | 0% | -3% | 4%
COCc1ccc2oc(C(=O)O)cc2c1 | 3.4µM* | -1 | -15% | u | 0%
COC(=O)c1c(NC(=O)CSc2nnc(-c3ccco3)n2C)sc(C)c1C | 30µM* | 4 | u | 4% | -3%
COc1ccccc1OCC(=O)NCCSCc1ccccc1Cl | 27µM* | -6 | u | -1% | -3%
O=C(O)c1cc2cc(Cl)cc(Cl)c2oc1=O | u | -8 | -5% | -2% | -12%
Cc1cc(C)c(S(=O)(=O)NCCc2cc3ccc(C)cc3[nH]c2=O)c(C)c1 | x | -3 | -7% | -7% | -7%
CC(C)CCNC(=O)C(c1ccc(O)cc1)N(C(=O)C1COc2ccccc2O1)c1cccc(O)c1 (centres undefined) | 19µM* | 0 | 7% | 0% | -5%
SMILES | PLK1 PBD inh | PI4K2A inh | VDR inh | GLS inh | KAT2A inh
CC1=NN(c2ccccc2)C(=O)C1C(=S)SC1CC(=O)NC1=O (centres undefined) | 11µM* | -15 | x | 12% | x
COc1ccc([C@@H]2CC(=O)c3c(O)cc(O[C@@H]4O[C@H](CO[C@@H]5O[C@@H](C)[C@H](O)[C@@H](O)[C@H]5O)[C@@H](O)[C@H](O)[C@H]4O)cc3O2)cc1 | x | x | 4% | x | -14%
CC(=O)N[C@@H]1C[C@@H]2O[C@H](CO)CC[C@@H]2O[C@@H]1CCc1ccc(C#CC2(O)CCCC2)cc1 | x | -7 | x | x | x
O=C1NC(=S)S/C1=C\c1cc(Cl)ccc1Cl | 21µM* | 0 | u | 42% | x
O=c1c2ccccc2n(Cc2ccco2)n1[C@@H](Cc1ccccc1)Cn1cc(-c2ccc(-c3ccccc3)cc2)nn1 | x | -22 | x | x | x
CN(C)C(=S)N=c1ssc(=S)n1Cc1cccnc1 | 27µM* | 20 | 50µM* | 1% | x
O=S(=O)(c1ccccc1)N1N=C(c2cccs2)CC1c1ccc(F)cc1 (centres undefined) | 21µM* | 1 | -4% | 3% | -12%
Cc1ccccc1-c1ccc2ncnc(-n3ccnc3)c2c1 | x | x | 14µM* | x | -14%
CC1CCc2c(sc3ncnc(SCC(=O)N(C)C4CCS(=O)(=O)C4)c23)C1 (centres undefined) | 27µM* | -3 | -6% | -3% | 1%
O=C(NC1CCCCCC1)C(=S)NCc1ccccc1 | 21µM* | -2 | u | 1% | -9%
O=C(N/N=C\c1ccc(F)cc1)c1cc(OCC(F)(F)F)ccc1OCC(F)(F)F | -7% | 0 | 0% | -12% | 1%
CC1CCC(NC(=O)CCCn2sc3ccccc3c2=O)CC1 (centres undefined) | 27µM* | 8 | u | 19% | -2%
O=C(CCS(=O)(=O)c1ccc2c(c1)NC(=O)CS2)NCCc1ccc(Cl)cc1 | 17µM* | -2 | u | 3% | -5%
Cn1cccc1Cc1nnc(SCC(=O)Nc2cccc(Cl)c2)n1-c1ccc(F)cc1 | 27µM* | -4 | -24% | 28% | -4%
CCn1c(CNC(=O)c2ccc(OC)cc2)nnc1SCC(=O)Nc1cccc(C)c1C | x | -9 | -1% | -5% | -5%
N[C@@H](CCS(=O)O)C(=O)O | x | x | 4% | x | 5%
O=C(CSc1nc2ccccc2s1)NNC(=O)Nc1ccc(Cl)c(Cl)c1 | -3% | -12 | -2% | -4% | -4%
Cc1cc(Cl)ccc1OCc1n[nH]c(=S)n1C1CCCCC1 | u | 4 | 8% | u | -15%
COC(=O)c1ccc2nc(-c3ccco3)c(Cc3cccc(Cl)c3)n2c1 | -29% | -17 | x | 1% | x
CCOC(=O)CSC1=Nc2ccccc2C2=NC(CC(=O)NCc3ccc(OC)cc3)C(=O)N12 (centres undefined) | -11% | 1 | -4% | 2.2µM* | -6%
O=C1S/C(=C\c2ccc(O)c([N+](=O)[O-])c2)C(=O)N1Cc1cccc([N+](=O)[O-])c1 | 24µM* | 2 | -28% | 16% | u
O=[N+]([O-])c1ccc(CN2CCN(c3nc4ccccc4s3)CC2)cc1 | -9% | -4 | u | 11% | -8%
Cc1ccc(NC(=S)NCc2ccc3c(c2)cc(C)n3C)c(C)c1 | 19µM* | -5 | u | 28% | -8%
c1ccc2c(c1)N1CCN=C1N2CCN1CCCCC1 | -16% | -10 | -8% | 1% | -7%
C=CCN(C)CC#Cc1ccc(C)cc1 | x | 1 | x | x | x
O=[N+]([O-])c1c(NCCO)cc(N2CCCCCC2)c2nonc12 | -14% | 3 | 1% | -3% | -6%

Source: PubChem
